# In the supplement of paper PMC8728848:
# The entries come from a sample that favours the strongest signals as a whole.
# What was measured:
# Assay in all cases: glycan array binding signal (z-score within array); higher = stronger binding
# Conditions in all cases: glycan notation: IUPAC condensed, linker removed
# [1] = target: Fuc(a1-2)Gal(b1-3)GalNAc(b1-3)Gal
# Outline: (§1)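 Glycan array binding is given as a within-array Z-score, which can be read as non-binding when negative. The arrays, 3228 of them, came from the Consortium for Functional Glycomics database and were retained only where the protein sequence was available. Z-scores were averaged across arrays of the same protein sequence at different concentrations or buffers and across linkers.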
# [2] = target: Fuc(a1-2)Gal(b1-3)[Fuc(a1-4)]GlcNAc(b1-3)[Fuc(a1-3)[Gal(b1-4)]GlcNAc(b1-6)]Gal(b1-4)Glc
# Outline: as §1
# [3] = target: Fuc(a1-2)Gal(b1-4)GlcNAc(b1-2)Man
# Outline: as §1
# [4] = target: Fuc(a1-2)Gal(b1-4)[Fuc(a1-3)]GlcNAc(b1-3)GalNAc
# Outline: as §1
# [5] = target: Fuc(a1-2)Gal(b1-4)[Fuc(a1-3)]GlcNAc(b1-3)[Neu5Ac(a2-6)Gal(b1-4)GlcNAc(b1-6)]Gal(b1-4)Glc
# Outline: as §1
# [6] = target: Fuc(a1-2)[Gal(a1-3)]Gal(b1-4)Glc
# Outline: as §1
# [7] = target: Fuc(a1-2)[Gal(a1-3)]Gal(b1-4)[Fuc(a1-3)]GlcNAc
# Outline: as §1
# [8] = target: Fuc(a1-2)[Gal(a1-4)]Gal(b1-4)GlcNAc
# Outline: as §1
# [9] = target: Fuc(a1-2)[GalNAc(a1-4)]Gal(b1-4)GlcNAc
# Outline: as §1
# [10] = target: Fuc(a1-3)[Gal(b1-4)]GlcNAc
# Outline: as §1
# [11] = target: Fuc(a1-3)[Gal(b1-4)]GlcNAc(b1-2)Man
# Outline: as §1
# [12] = target: Fuc(a1-3)[Gal(b1-4)]GlcNAc(b1-3)Gal(b1-4)[Fuc(a1-3)]GlcNAc(b1-3)Gal(b1-4)[Fuc(a1-3)]GlcNAc
# Outline: as §1
# [13] = target: Fuc(a1-3)[Gal3S(b1-4)]GlcNAc
# Outline: as §1
# [14] = target: Gal(a1-3)Gal(b1-3)GlcNAc(b1-6)GalNAc
# Outline: as §1
# [15] = target: Gal(a1-3)Gal(b1-4)GlcNAc(b1-2)Man
# Outline: as §1
# [16] = target: Gal(a1-3)Gal(b1-4)GlcNAc(b1-2)Man(a1-3)[Gal(a1-3)Gal(b1-4)GlcNAc(b1-2)Man(a1-6)]Man(b1-4)GlcNAc(b1-4)GlcNAc
# Outline: as §1
# [17] = target: Gal(a1-3)Gal(b1-4)GlcNAc(b1-3)GalNAc
# Outline: as §1
# [18] = target: Gal(a1-3)[Gal(a1-4)]Gal(b1-4)GlcNAc
# Outline: as §1
# [19] = target: Gal(a1-4)Gal(b1-3)GlcNAc(b1-2)Man(a1-3)[Gal(a1-4)Gal(b1-3)GlcNAc(b1-2)Man(a1-6)]Man(b1-4)GlcNAc(b1-4)GlcNAc
# Outline: as §1
# Gal(a1-4)Gal(b1-4)Glc = target: Gal(a1-4)Gal(b1-4)Glc
# Outline: as §1
# Gal(a1-4)Gal(b1-4)GlcNAc = target: Gal(a1-4)Gal(b1-4)GlcNAc
# Outline: as §1
# [20] = target: Gal(a1-4)Gal(b1-4)GlcNAc(b1-2)Man(a1-3)[Gal(a1-4)Gal(b1-4)GlcNAc(b1-2)Man(a1-6)]Man(b1-4)GlcNAc(b1-4)GlcNAc
# Outline: as §1
# Gal(a1-4)GlcNAc = target: Gal(a1-4)GlcNAc
# Outline: as §1
# Gal(a1-6)Glc = target: Gal(a1-6)Glc
# Outline: as §1
# Gal(b1-2)Gal = target: Gal(b1-2)Gal
# Outline: as §1
# [21] = target: Gal(b1-3)GalNAc(a1-3)[Fuc(a1-2)]Gal(b1-4)GlcNAc
# Outline: as §1
# [22] = target: Gal(b1-3)GlcNAc(b1-3)Gal(b1-4)GlcNAc
# Outline: as §1
# [23] = target: Gal(b1-3)GlcNAc(b1-6)Gal(b1-4)GlcNAc
# Outline: as §1
# [24] = target: Gal(b1-3)GlcNAc(b1-6)[Gal(b1-3)]GalNAc
# Outline: as §1
# Gal(b1-4)Glc6S = target: Gal(b1-4)Glc6S
# Outline: as §1
binder,measurement,setting,value
Epa13 (Candida glabrata) (protein) MGSSHHHHHHSSGLVPRGSHMASDSSENGYAHGCSPSIRAKLKPGLSMEIYSYALRPTDDHCWDSAYLDPMFPRTGYLTHKLLGKAEGIIGPLNFLAKNPACIPAVSTLPLAFHFPKPFTITNFTMLLYGYLSPKKTGKYTFKLLADDLLLMNFGADNAFDCCSHDATKDNIGEYVAYSVWPGVNKNVTVYLESGIYYPLRLFFNNRDAIAQLDFAYYFNDSPIRQTDFSGMFFSIPDSVKCPANI,glycan array binding signal (z-score),[1],0.112
same,glycan array binding signal (z-score),[2],-0.604
same,glycan array binding signal (z-score),[3],0.385
same,glycan array binding signal (z-score),[4],2.14
same,glycan array binding signal (z-score),[5],-0.526
same,glycan array binding signal (z-score),[6],-0.047
same,glycan array binding signal (z-score),[7],0.02
same,glycan array binding signal (z-score),[8],9.27
same,glycan array binding signal (z-score),[9],-0.453
same,glycan array binding signal (z-score),[10],-0.454
same,glycan array binding signal (z-score),[11],-0.124
same,glycan array binding signal (z-score),[12],-0.429
same,glycan array binding signal (z-score),[13],-0.351
same,glycan array binding signal (z-score),[14],1.13
same,glycan array binding signal (z-score),[15],0.125
same,glycan array binding signal (z-score),[16],4.93
same,glycan array binding signal (z-score),[17],0.561
same,glycan array binding signal (z-score),[18],1.47
same,glycan array binding signal (z-score),[19],4.04
same,glycan array binding signal (z-score),Gal(a1-4)Gal(b1-4)Glc,3.52
same,glycan array binding signal (z-score),Gal(a1-4)Gal(b1-4)GlcNAc,4.15
same,glycan array binding signal (z-score),[20],5.18
same,glycan array binding signal (z-score),Gal(a1-4)GlcNAc,7.08
same,glycan array binding signal (z-score),Gal(a1-6)Glc,13.2
same,glycan array binding signal (z-score),Gal(b1-2)Gal,4.04
same,glycan array binding signal (z-score),[21],-0.314
same,glycan array binding signal (z-score),[22],-0.418
same,glycan array binding signal (z-score),[23],-0.113
same,glycan array binding signal (z-score),[24],-0.014
same,glycan array binding signal (z-score),Gal(b1-4)Glc6S,0.255
